# According to PubChem BioAssay (NCATS):
# Records with an inconclusive call do not appear. Values without a mark were called inactive. Calls follow the shape of the dose curve; as a rule, active = well fitted inhibition curve with a large enough effect; inconclusive = small, poorly fitted or top-dose-only effect; inactive = flat fitted curve, though single readings scatter.
# Target: Calcium and integrin-binding protein 1 (Homo sapiens) (UniProt Q99828)
# Assay: Primary qHTS for Identification of Calcium Integrin Binding Protein 1 (CIB1) Competitor (AID 1508620);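 also: GST tagged CIB1 binding a fluorescein labelled alphaIIb integrin peptide tracer; top concentration of the series differs between compounds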
# Conditions: CIB1-GST / FITC-alphaIIb peptide fluorescence polarization; series mostly up to 114 µM; activity change, negative = inhibition: at the top concentration
# In short: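 CIB1-GST (1 uM final) and compound incubated 15 min at room temperature before adding FITC-alphaIIb peptide tracer (100 nM final). Competition for binding read by fluorescence polarization (ex 480, em 540) after another 15 min at room temperature.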
# % is scaled to controls: 0 for no effect and ±100 for the full control effect.
# Calcium and integrin-binding protein 1 (Homo sapiens), sequence (Q99828 whole entry, looked up): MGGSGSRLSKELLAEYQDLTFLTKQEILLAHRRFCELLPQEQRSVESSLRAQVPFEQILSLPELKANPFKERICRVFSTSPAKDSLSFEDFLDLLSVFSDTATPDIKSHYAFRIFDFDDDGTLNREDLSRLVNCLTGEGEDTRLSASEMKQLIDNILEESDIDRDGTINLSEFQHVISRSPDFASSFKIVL
row,SMILES,"activity change, negative = inhibition"
1,COc1ccc(C2=Nn3c(nnc3-c3ccccc3OC)SC2)cc1O[C@H]1CCOC1,1.1%
2,O=C(OCC#CCSc1nnc(-c2cccc3ccccc23)o1)c1ccc(Cl)cc1,0.96%
3,COc1ccc(NC(=O)Nc2ccc(-c3nc4ccccc4[nH]3)cc2)cc1OC,-17.5%
4,CC(=O)Nc1sc2c(c1-c1cccc(N(C)C)c1)CCNC2,2.47%
5,COc1ccc([S+](=O)([O-])N2CCN([S+](=O)([O-])c3ccc4c(c3)OCCO4)CC2)c(OC)c1,3.27%
6,COc1ccc(C(=O)c2ccc(-c3no[n+]([O-])c3C#N)cc2)cc1,-2.59%
7,O=S(=O)(c1ccccc1)N1CCN(c2nc(-c3ccc(Br)cc3)cs2)CC1,5.29%
8,COc1ccc(C2Nc3ccccc3C(=O)N2Cc2cccc(-c3ccccc3)c2)cc1COc1ccc(NC(C)=O)cc1 (stereo not given),4.1%
9,COc1ccc(-c2nnc3n2N=C(c2ccc(OC)c(OC)c2)CS3)cc1,-2.27%
10,Cc1cc(C)nc(NCc2ccc(O)c3ncccc23)c1,19.8%
11,O=[S+]([O-])(Nc1ccccc1)c1ccc(NCc2cccc(Cl)c2F)cc1,8.19%
12,COc1cccc(NC(=S)N2CCN(c3ccc4ccccc4n3)CC2)n1,4.67%
13,Cn1nnnc1Sc1ncnc2scc(I)c12,-9.98%
14,CCCCNC(=S)NCCCN(Cc1ccc(Cl)c(Cl)c1)c1ccc(Br)cn1,-4.36%
15,Fc1cc(F)cc(Nc2nc(Cl)nc(NC3CCCC3)n2)c1,1.62%
16,COc1cc(O)c(C(CC(=O)N2CCCC(C(C)C)C2)c2ccc3c(c2)OCO3)c(OC)c1 (stereo not given),-0.858% [at 228 µM]
17,CC(C)(C)OC(=O)Cc1nnc(-c2cc3ccccc3[nH]2)s1,2.06%
18,O=S(=O)(Nc1nccs1)c1ccc(NCc2cccc(Cl)c2Cl)cc1,1.83%
19,Cc1ccsc1CN(C)c1ncnc2ccc(-c3ccoc3)cc12,-16.5%
20,Cc1ccc(-c2ccc(=O)n(CC(=O)NCCCc3ccccn3)n2)cc1,2.36%

row,SMILES,"activity change, negative = inhibition"
1,N#Cc1c(-c2cccc(Cl)c2)no[n+]1[O-],-0.861%
2,CCn1cnc2c(Nc3cccc(Cl)c3)nc(C#N)nc21,0.819%
3,Cc1ccc(NS(=O)(=O)c2cc3c(cc2/C=C/c2ccccc2)NC(=O)CO3)cc1C,1.45%
4,CCCCN(C)C(=O)Cn1nc(-c2ccc(C(C)=O)cc2)ccc1=O,-0.249%
5,O=C(CNC(=O)c1ccc2ccccc2c1)OC(C(=O)Nc1cc(C(F)(F)F)ccc1Cl)c1ccccc1 (stereo not given),3.94%
6,COc1ccc(N2C[C@]34C=C[C@H](O3)C(C(=O)O)C4C2=O)cc1OC (stereo not given in full),1.01%
7,Cn1c2ccsc2c2cnn(Cc3ccccc3F)c(=O)c21,7.04%
8,Cc1cc(NS(=O)(=O)c2ccc(NC(=O)C(C)(C)c3ccc(Cl)c(Cl)c3)cc2)no1,-19%
9,COc1ccc(Cn2ncc3c4sc(C)cc4n(C)c3c2=O)cc1,0.153%
10,O=C(Nc1nc(Nc2cc(F)cc(F)c2)nc(NC2CCCC2)n1)OCc1ccccc1,-2.55%
11,CCc1nnc2sc(-c3ccc(C)c(NC(=O)c4ccc(-c5cccc(Cl)c5)o4)c3)nn12,1.32%
12,Cc1ccc(-n2c(=O)ccc(=O)n2CC(=O)NCCc2ccccc2)cc1,5.84%
13,Cc1ccccc1C(=O)N1CCc2cc(-c3ccnc(NC(=O)Cc4ccccc4)n3)ccc21,4.64%
14,Cc1ccc(OCCn2c(CCNC(=O)c3ccc(C(F)(F)F)cc3)nc3ccccc32)cc1,-1.97%
15,Cc1ccc(-c2ccc(CNc3nc(-c4ccccc4C(C)C)nc4ccsc34)cc2)cn1,-0.0866%
16,CC(C)c1ccccc1SC1=NS(=O)(=O)c2ccccc21,-15.4%
17,O=C(Cc1nnc(CNC(=O)c2ccccc2)o1)Nc1cc(C(F)(F)F)ccc1Cl,1.14%
18,COc1ccc(C2Nc3ccccc3C(=O)N2Cc2ccccc2Cl)cc1COc1ccc(NC(C)=O)cc1 (stereo not given),6.11%
19,N#CN1CCC(NC(=O)c2ccc(F)cc2)CC1,-2.65%
20,O=S(=O)(NCCCCCCNS(=O)(=O)c1c(F)cccc1F)c1ccc2c(c1)OCCO2,-0.125%
